Source: the supplement of paper PMC6555819

How the values were obtained:
Assay in all cases: PBM binding z-score (relative to random genomic background probes); higher = stronger binding; sequences stand for … in GC…GCGATTGACAGCGTAGAATGAAGG
[1] = test system: PPARg:RXRa DBDmut IVT, anti-RXR (DBD mutation: RXRa K156A/R161A, NR concentration 270 nM, RXRa partner concentration 90 nM)
Summary of the method: (§1)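 Probes were double-stranded and carried 34-nt variable regions with direct-repeat seeds, single-nucleotide variants, half-site ablations and random human genomic background sequences, printed on custom Agilent 4×180K protein-binding microarrays. Arrays were incubated 1 h with ligand-free nuclear receptor dimers in PBS pH 7.4, 2% milk, 0.02% Triton X-100, 1 mM DTT, 0.2 mg/mL BSA and 0.4 mg/ml salmon testes DNA. Antibodies against each partner (one per run) detected binding, and scanned fluorescence was regression-normalized. Binding z-scores use the random background probes as reference.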

[2] = test system: PPARg:RXRa IVT, anti-PPARg (NR concentration 270 nM, RXRa partner concentration 90 nM)
Summary of the method: as §1

[3] = test system: PPARg DBDmut:RXRa IVT, anti-PPARg (DBD mutation: PPARg1 K132A/R137A, NR concentration 270 nM, RXRa partner concentration 90 nM)
Summary of the method: as §1

[4] = test system: PPARg DBDmut IVT, anti-PPARg (DBD mutation: PPARg1 K132A/R137A, NR concentration 270 nM)
Summary of the method: as §1

[5] = test system: PPARg homodimer (NR concentration 180 nM)
Summary of the method: as §1

[6] = test system: PXR:RXRa (NR concentration 270 nM, RXRa partner concentration 90 nM)
Summary of the method: as §1

[7] = test system: PXR homodimer (NR concentration 270 nM)
Summary of the method: as §1

[8] = test system: RARa:RXR (NR concentration 270 nM, RXRa partner concentration 90 nM)
Summary of the method: as §1

[9] = test system: RARa homodimer (NR concentration 270 nM)
Summary of the method: as §1

[10] = test system: RARb:RXRa (NR concentration 270 nM, RXRa partner concentration 90 nM)
Summary of the method: as §1

Sequence	PBM binding z-score [1]	PBM binding z-score [2]	PBM binding z-score [3]	PBM binding z-score [4]	PBM binding z-score [5]	PBM binding z-score [6]	PBM binding z-score [7]	PBM binding z-score [8]	PBM binding z-score [9]	PBM binding z-score [10]
ATCTCTATGTAAAAGTTCAGTGAATCCCGAGGAT	-0.373	1.21	1.18	0.786	1.41	1.78	1.21	1.08	0.424	2.23
GGAACGAGGGCATTCGAGTCGATAGCATGGCGAT	2.96	2.19	-0.0559	-0.671	-0.141	1.5	0.546	0.428	-0.54	1.48
GCAGACAGGTGAATCGCAGGTAACTCAGGGTGGC	0.726	0.657	-0.695	-0.904	-0.727	-0.313	-0.959	0.0382	-0.689	0.443
TAGCCTAGGTCATGGGCCAGTATACCACGCGAAC	1.08	2.99	0.0326	-0.324	1.77	1.62	-0.133	2.54	-0.386	3.7
TCTTGCAGATCAATAGAGGTTAAGAAAGTGCGCT	0.862	0.37	0.336	-0.0409	-0.12	3.03	0.036	1.91	-0.478	0.805
ATAGGTAGGTTAAGGGTCATTCAGGTTGGTTCGC	3.71	5.35	3.33	1.88	4.75	5.63	3.61	6.1	3.3	3.83
CTCGAAAGGGCGGTTGAGGTGAGTATACGGATAA	-0.112	-0.15	0.116	0.0622	0.247	0.233	0.128	0.395	-0.275	1.08
CAAACTAGGTCACCAGAAGGTCAAAGTCCGCATG	8.93	9	4.64	2.7	9.04	5.96	2.47	7.6	3.53	5.18
CTTCCAAGGTGAACAAGGTCGTTGATTACTATTC	2.37	2.58	0.501	-0.605	0.985	2.6	1.19	1.97	-0.158	2.18
ATATGTAGGTTACATCCGGGTCATTCAAGCTATG	7.38	7.61	3.54	2.95	2.2	3.81	1.61	4.07	0.831	2.43
AGTCAAAGTACACTAGGTAACGTAAGATTCAGCT	1.45	2.33	0.868	0.545	-0.165	-0.253	-0.00521	-0.109	0.688	0.988
TCAGCCAGGTGAAGGTAACTCAGGTACGCAGTCG	1.65	1.33	-0.394	-0.849	-0.828	-0.0147	-0.594	0.481	-0.526	0.673
AATAGCAGGCCAAGGGTCACTCAAGATTAGTCCG	2.14	4.27	0.158	-0.162	1.57	3.26	-0.222	4.09	0.758	3.54
AATACAGGGTCATCGTAGGCCTGAGTACGCACAG	2.91	4.07	1.77	1.33	2.11	4.23	0.334	4.79	0.501	4.43
CTCGAAAGGTCGTGCTCATGTGAGTATACCAAAC	1.04	1.63	0.526	0.798	1.16	3.17	0.0761	4.03	0.231	4.13
AGAATGAGGTTATACATAGATCAGGGAAGAAAGT	2.35	1.91	1.44	1.27	1.21	1.43	0.76	1.9	0.765	1.6
CCTATTAGTTGACCTTAAGGGCAACCGAAGCTCG	1.43	2.7	1.27	0.764	3.46	4.4	1.93	5.12	2.39	3.64
CCTATTAATTGACCATAAGGGCAACCGAAGCTCG	0.352	0.562	0.908	0.978	2.66	0.673	1.92	1.11	3.76	1.42
ATATGTAGGTTATCGGGTCAGTCAGTTTGCGCAT	7.7	7.77	4.15	2.31	2.57	2.53	2.52	2.6	1.19	2.55
GCTGCAAGGTCAGGTTGGTCAGCTAACGGGTACG	1.24	1.7	-0.124	-0.859	1.91	2.44	-0.0524	3.02	0.176	4.4
CGTCCAAGGTCTAAGGTCAGTGAAGAGATGACGG	0.385	1.44	-0.479	-0.374	2.23	2.21	0.498	3.2	0.608	3.71
CCTAGTTTGTCAGGAGGTCACACACCGGATATGA	1.14	2.9	1.37	1.6	4.45	4.63	1.7	5.02	2.79	3.46
CCTACTGGGCCAAAAAGGTCATTAATGCCGATAA	3.72	3.94	0.336	0.139	3.45	4.39	3.17	5.01	1.3	3.64
TCTTGTAGATCAGCAGGTTAAGAATGCTGGCCAA	1.36	0.428	-0.195	-0.491	0.12	0.00264	-0.0255	0.239	-0.0617	0.12
CTCGAAACGTCGTGCTCAGGTGAGTATACCAAAC	-0.582	-0.171	-0.256	0.311	-0.393	-0.468	-0.608	-0.466	-0.557	-0.265
